# In all, about 2,200 compounds went through this assay and about 1,700 (77%) were called active.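 Rule for the calls: active = mean inhibition across replicate wells exceeding the computed hit threshold (cut at about 13% in these data); inactive = the rest.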 So high a share suggests a set chosen from earlier hits. A selection follows.
# Target: Hepatocyte nuclear factor 4-alpha (Homo sapiens) (UniProt P41235)
# Assay: HNF4 dimerization inhibitors, counter-screen for ABHD5-PLIN5 interaction inhibitor project, biochemical, split-luciferase complementation, luminescence (AID 651674);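 note: light from luciferase halves that rejoin when HNF4 fusion proteins dimerize; 0% = DMSO only wells and the 100% control is not given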
# Details: at 4 µM, hits give high values
# Chain of Hepatocyte nuclear factor 4-alpha (Homo sapiens) (P41235 whole entry, looked up, the tested form may be a part): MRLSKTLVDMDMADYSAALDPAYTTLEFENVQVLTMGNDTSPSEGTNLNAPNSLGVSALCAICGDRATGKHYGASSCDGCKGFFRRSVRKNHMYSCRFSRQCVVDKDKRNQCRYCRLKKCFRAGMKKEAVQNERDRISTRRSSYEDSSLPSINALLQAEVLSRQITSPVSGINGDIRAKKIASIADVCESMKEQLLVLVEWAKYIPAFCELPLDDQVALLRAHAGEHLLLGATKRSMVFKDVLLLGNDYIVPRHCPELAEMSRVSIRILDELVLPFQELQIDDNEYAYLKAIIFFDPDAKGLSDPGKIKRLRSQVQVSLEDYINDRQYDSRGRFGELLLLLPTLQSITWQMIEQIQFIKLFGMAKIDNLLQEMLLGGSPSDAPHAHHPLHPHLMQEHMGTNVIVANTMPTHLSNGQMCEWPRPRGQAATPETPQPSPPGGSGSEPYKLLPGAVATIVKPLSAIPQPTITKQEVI
row,SMILES,inhibition
1,O=C(NCCOCc1ccc(Cl)cc1)c1ncn[nH]1,2.01% (inactive)
2,N#Cc1ccccc1S(=O)(=O)N1CCN(Cc2c(O)ccc3ccccc23)CC1,86.6% (active)
3,Cc1ccc2nc(-c3ccco3)c(Cc3cccc(Cl)c3)n2c1,49.6% (active)
4,Cc1nc(-c2ccccc2)sc1C(=O)/C=C/c1ccccc1,59.8% (active)
5,Cc1nc2sc(C(c3ccco3)N3CCOCC3)c(O)n2n1 (stereo not drawn),-1.74% (inactive)
6,CN(C)CCCNC(=O)/C=C/c1ccc(OCc2c(F)cccc2Cl)cc1,6.86% (inactive)
7,COc1ccc2c(c1)c(=Cc1ccc(N(C)C)cc1)c1cc(-c3ccccc3)[n+](C)n12,18.1% (active)
8,O=[N+]([O-])/C=C/c1ccc2c(ccn2Cc2ccccc2)c1,108% (active)
9,O=C(Nc1ccccc1Cl)/C(Cl)=C(\Cl)S(=O)c1ccccc1 (stereo not drawn),108% (active)
10,C[C@@H]1C[C@@H]2O[C@H]2/C=C\C=C\C(=O)Cc2c(Cl)c(O)cc(O)c2C(=O)O1,47.9% (active)
11,Cn1sc(=O)c2cc(S(=O)(=O)NC3CC3)ccc21,106% (active)
12,CCOC(=O)C(=Cc1ccccc1OC)C(=O)OCC,51.8% (active)
13,Cc1nnnn1/C(=C\c1ccccc1)C(=O)OCC(=O)N1CC2(C)CC1CC(C)(C)C2 (stereo not drawn),46.1% (active)
14,Cc1cccc(NC(=O)c2ccc3nsnc3c2)c1C,-0.5% (inactive)
15,CCCOc1ccc(C(=O)C(CCC(CNCC)C(=O)c2ccc(OCCC)cc2)CNCC)cc1 (stereo not drawn),24.2% (active)
16,CC1(C)CCSC(/C=C/c2ccccc2)=N1,91.4% (active)
17,Cc1cc2c(c(=O)n1Cc1ccco1)C(c1ccccc1)C(C#N)=C(N)O2 (stereo not drawn),24.5% (active)
18,COc1ccc(C(C[N+](=O)[O-])n2nc(C)cc2C)cc1 (stereo not drawn),87.3% (active)
19,CC1=CC(C)(C)Nc2ccc(OC(=O)CN3C(=O)C4CCCCC4C3=O)cc21 (stereo not drawn),52.3% (active)
20,CC1(C(=O)NCc2cccc3ccccc23)CCN1Cc1ccc(-c2ccccc2)o1 (stereo not drawn),40.2% (active)

row,SMILES,inhibition
1,COc1ccc(/C=C/C(=O)c2ccc(NS(=O)(=O)c3ccc(C)cc3)cc2)cc1O,54.5% (active)
2,O=C(O)c1ccc2c(c1)C(=O)N(c1ccc(/C=C/C(=O)c3ccccc3)cc1)C2=O,89.2% (active)
3,O=C1/C(=C\c2ccc(O)cc2)CCC1CNc1ccc(Cl)cc1 (stereo not drawn),50% (active)
4,COc1ccccc1C1/C(=C(/O)c2ccc(C)cc2)C(=O)C(=O)N1Cc1ccco1 (stereo not drawn),10.7% (inactive)
5,CCN1/C(=C\c2ccc3ccccc3[n+]2CC)Sc2cc(C)ccc21,22.4% (active)
6,O=C(Nc1ccccc1)c1nnsc1S(=O)(=O)c1ccc(Cl)cc1,100% (active)
7,Cc1cccc(C=CC(=O)c2ccc(Cl)cc2)c1,67.2% (active)
8,Cc1cc(C)nc(S/C=C/C(=O)c2ccccc2)n1,106% (active)
9,Cc1cccc(C)c1NC(=O)C(Cl)C(=O)c1ccccc1 (stereo not drawn),58.4% (active)
10,Cc1csc(NC(=O)NC2(C(F)(F)F)Oc3ccccc3O2)n1,99.4% (active)
11,COC(=O)c1cnn2c(C(F)(F)F)cc(-c3ccco3)nc12,9.71% (inactive)
12,Cc1ccc(SC(CC(=O)c2ccc(C(C)(C)C)cc2)C(=O)O)cc1 (stereo not drawn),89.8% (active)
13,COC(C/C=C/C(=O)[C@@H](C)OCc1ccccc1)OC,44.4% (active)
14,COc1ccc2sc(-c3ccccc3OC)c(-c3ccc(OCCN4CCCC4)cc3)c2c1,7.03% (inactive)
15,Cc1cc(-c2n[nH]c(=S)n2/N=C/C(Br)=C/c2ccccc2)n[nH]1,86.5% (active)
16,CC1Cc2ccccc2N1CC(=O)Nc1ccc(S(N)(=O)=O)cc1 (stereo not drawn),-0.75% (inactive)
17,O=C(NNc1c2ccccc2nc2ccccc12)c1cc2ccccc2cc1O,23.8% (active)
18,CC(=O)c1ccc(NC(=O)CCc2nnc3ccc(NCc4ccco4)nn23)cc1,2.03% (inactive)
19,O=C(Cn1nc(CNc2ccc(Cl)cc2)[n+]2c1CCCCC2)c1ccc(Cl)cc1,6.95% (inactive)
20,O=[N+]([O-])c1c(NCCO)cc(Sc2nc3ccccc3s2)c2nonc12,115% (active)

row,SMILES,inhibition
1,Cc1[nH]c(=O)c(C(=O)/C=C/c2ccccc2)c2c1CCCC2,37.9% (active)
2,O=C(CCl)Nc1ccc(Sc2ccc(NC(=O)CCl)cc2)cc1,28% (active)
3,COc1ccc(-c2cc(C(F)(F)F)nc(S(C)(=O)=O)n2)cc1OC,80.6% (active)
4,O=c1[nH]c(/C=C\c2cccc(C(F)(F)F)c2)nc(O)c1[N+](=O)[O-],73.2% (active)
5,COc1cccc2sc(N(CCCN(C)C)C(=O)C(c3ccccc3)c3ccccc3)nc12,6.22% (inactive)
6,Cc1cccc(C)c1NC(=O)C(c1cccc2ccccc12)n1c(=O)c(-c2ccco2)nc2ccccc21 (stereo not drawn),5.63% (inactive)
7,CCN1CCC(O)(/C=C/c2ccc(C)cc2)C(C(=O)/C=C/c2ccc(C)cc2)C1 (stereo not drawn),85.5% (active)
8,CCN(CC)CCN(C(=O)c1ccc2c(c1)CCCC2)c1nc2c(OC)cccc2s1,11.7% (inactive)
9,Cc1cccc(NC(=O)c2nc(S(=O)(=O)Cc3ccccc3)ncc2Cl)c1,85.1% (active)
10,NC(=O)c1nsc(C(=O)N(CC(=O)NCc2ccc(F)cc2)Cc2ccco2)c1N,2.04% (inactive)
11,O=c1[nH][nH]c2c1[C@H](c1ccc(Cl)cc1)O[C@H](CCc1ccccc1)C2,12% (inactive)
12,COC(=O)/C=C\C(=O)Nc1cccc([N+](=O)[O-])c1,109% (active)
13,Cc1ccc(Cc2c(-c3ccco3)nc3ccc(Cl)cn23)cc1,47.3% (active)
14,COc1ccc(CNC(=O)/C(C#N)=C/c2cccc(OC)c2OC)cc1,45.7% (active)
15,O=C(/C=C(O)/C=C/c1ccc(O)cc1)/C=C/c1ccc(O)cc1,74.4% (active)
16,COc1ccc2c(c1OC)C(=O)OC2Nc1nc(-c2ccccc2)cs1 (stereo not drawn),56.7% (active)
17,O=C(/C=C/c1ccc(Cl)c([N+](=O)[O-])c1)c1ccc(O)cc1,72.8% (active)
18,Cc1ccn(C(CC(=O)c2ccc(Br)cc2)C(=O)O)n1 (stereo not drawn),38.9% (active)

# Reference: PubChem BioAssay AID651674 (The Scripps Research Institute Molecular Screening Center, 2012)
